Records with an inconclusive call do not appear. Activity calls are given as the source filed them. The call rests on the fitted dose curve; in most records, active means well fitted inhibition curve with a large enough effect; inconclusive means small, poorly fitted or top-dose-only effect; inactive means flat fitted curve, though single readings scatter.
Experiments:
Assay in all cases: qHTS profiling for inhibitors of Plasmodium falciparum proliferation (AID 504749); further: nearly all actives have a fitted effect of over 60% in size
Settings in all cases: P. falciparum in erythrocytes, SYBR Green DNA, 72 h; series mostly up to 28.7 µM
CP252 = system: CP252
Summary of the method: (§1)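 Quantitative HTS: compounds pinned into medium, infected erythrocytes added (0.3% parasitemia, 2.5% hematocrit), 72 h culture at 37 C under 5% CO2. Saponin/Triton lysis with SYBR Green I, overnight RT, then fluorescence read.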

CP256 = system: CP256
Summary of the method: as §1

CP260 = system: CP260
Summary of the method: as §1

CP262 = system: CP262
Summary of the method: as §1

CP265 = system: CP265
Summary of the method: as §1

CP266 = system: CP266
Summary of the method: as §1

CP268 = system: CP268
Summary of the method: as §1

CP269 = system: CP269
Summary of the method: as §1

CP286 = system: CP286
Summary of the method: as §1

CP291 = system: CP291
Summary of the method: as §1

CP297 = system: CP297
Summary of the method: as §1

CP305 = system: CP305
Summary of the method: as §1

CP315 = system: CP315
Summary of the method: as §1

CP325 = system: CP325
Summary of the method: as §1

CP329 = system: CP329
Summary of the method: as §1

CP335 = system: CP335
Summary of the method: as §1

DFO2036 = system: DFO2036
Summary of the method: as §1

DIV14 = system: DIV14
Summary of the method: as §1

DIV17 = system: DIV17
Summary of the method: as §1

DIV30 = system: DIV30
Summary of the method: as §1

Dd2 = system: Dd2
Summary of the method: as §1

ECU = system: ECU
Summary of the method: as §1

FAB9 = system: FAB9
Summary of the method: as §1

GB4 = system: GB4
Summary of the method: as §1

HB3 = system: HB3
Summary of the method: as §1

ICS = system: ICS
Summary of the method: as §1

JCK = system: JCK
Summary of the method: as §1

N140 = system: N140
Summary of the method: as §1

P93_24 = system: P93_24
Summary of the method: as §1

P94_40 = system: P94_40
Summary of the method: as §1

PAD = system: PAD
Summary of the method: as §1

PC15 = system: PC15
Summary of the method: as §1

PC26 = system: PC26
Summary of the method: as §1

PC49 = system: PC49
Summary of the method: as §1

SC27B = system: SC27B
Summary of the method: as §1

TAB109 = system: TAB109
Summary of the method: as §1

TAB113 = system: TAB113
Summary of the method: as §1

TAB165 = system: TAB165
Summary of the method: as §1

W2 = system: W2
Summary of the method: as §1

Measured: Potency

C[N+]1([O-])[C@H]2CC[C@H]1CC(OC(=O)[C@@H](CO)c1ccccc1)C2 (some centres undefined)
inactive: CP252 | CP256 | CP260 | CP262 | CP265 | CP266 | CP268 | CP269 | CP286 | CP291 | CP297 | CP305 | CP315 | CP325 | CP329 | CP335 | DFO2036 | DIV14 | DIV17 | DIV30 | Dd2 | ECU | FAB9 | GB4 | HB3 | ICS | JCK | N140 | P93_24 | P94_40 | PAD | PC15 | PC26 | PC49 | SC27B | TAB109 | TAB113 | TAB165 | W2

From PubChem BioAssay (NCATS)
